This is one part of the list. Results filed as inconclusive are left out. Active and inactive are the calls of the source.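 How the source made its calls: active means fitted half-maximal concentration for signal loss at or below twice the highest dose tested, in every separate run (actives reach about 64 µM in these data); inconclusive means runs disagree, or flat partial signal loss, or poor fit; inactive means the rest.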
Assay: DNA-binding compounds via dye displacement, dose response, artefact control for RAD52 inhibitor project, biochemical, fluorescence polarization, cherry-pick (AID 652128)
Settings: Salmon sperm DNA/acridine orange FP displacement
With `COc1ccc2c(c1O)-c1cccc3c1[C@@H](C2)N(C)CC3` the outcome was “inactive”.
For `C[N+]1(C)CCOC(O)(c2ccc(-c3ccc(C4(O)C[N+](C)(C)CCO4)cc3)cc2)C1` (stereo not given), the outcome was “inactive”.
In the case of `CCOc1cccc(=NC2CCCCC2)c2c(C)[nH]c(C)c12`, the AC50 is reported as 36 µM (active).
For `CC1=CC(=Cc2sc3ccccc3[n+]2C)C=C(C)O1`, the outcome was “inactive”.
For `CCCCCCCCCCCCn1ccc(=N)cc1`, the outcome was “inactive”.

From PubChem BioAssay AID652128 (Broad Institute, 2013)
